# Measured values from PubChem BioAssay AID1018 (Sanford-Burnham Center for Chemical Genomics, 2008).
# In all, about 200,000 compounds went through this assay and about 15 (0.007%) were called active. Rule as the data show it: active = displacement above about 50%; inactive = the rest. Only a selection was taken, and actives are over-represented in it overall.
# Target: E3 ubiquitin-protein ligase XIAP (Homo sapiens) (UniProt P98170)
# Assay: small molecules displacing peptide from XIAP – biochemical, IAP family, fluorescence polarization (AID 1018)
# Settings: XIAP BIR domain, at 20 µM, active compounds read high
# Chain of E3 ubiquitin-protein ligase XIAP (Homo sapiens) (P98170 whole entry, looked up): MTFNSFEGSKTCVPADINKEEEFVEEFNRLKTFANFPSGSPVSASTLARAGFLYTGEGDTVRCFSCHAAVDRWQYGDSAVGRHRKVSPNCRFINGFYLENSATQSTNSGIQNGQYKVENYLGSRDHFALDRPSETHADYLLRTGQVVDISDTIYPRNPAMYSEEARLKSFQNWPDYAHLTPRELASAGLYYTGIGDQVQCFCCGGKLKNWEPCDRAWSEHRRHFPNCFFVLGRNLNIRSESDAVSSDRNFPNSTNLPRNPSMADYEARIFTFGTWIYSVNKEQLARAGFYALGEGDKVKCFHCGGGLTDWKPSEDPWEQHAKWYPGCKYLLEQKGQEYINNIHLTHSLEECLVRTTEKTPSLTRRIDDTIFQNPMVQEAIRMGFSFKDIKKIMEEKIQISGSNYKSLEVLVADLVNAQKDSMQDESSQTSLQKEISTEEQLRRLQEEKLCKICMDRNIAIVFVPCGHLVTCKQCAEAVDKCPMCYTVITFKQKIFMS
row,Compound,displacement
1,COC(=O)c1cc2c(-c3ccccc3)c(C)c3ccccn3c-2c1C(=O)OC,26% (inactive)
2,C=CCSc1nnc(-c2ccccc2NC(=O)CC)c(=O)[nH]1,-1.1% (inactive)
3,Cc1sc2ncn(-c3ccccc3)c(=O)c2c1C,4.2% (inactive)
4,O=C(CCCC(=O)OCC(Cl)=C(Cl)Cl)Nc1cccc(F)c1,-3.5% (inactive)
5,COc1ccc(/C(O)=C2/C(=O)C(=O)N(CCN(C)C)C2c2cccnc2)cc1OC (centres undefined),-8.8% (inactive)
6,O=C(Cn1c(=O)oc2cc(S(=O)(=O)N3CCCCC3)ccc21)N1CCc2ccccc2C1,-5.2% (inactive)
7,CC(C)(C)n1nnnc1C(c1cccnc1)N1CCN(c2cccc(C(F)(F)F)c2)CC1 (centres undefined),-2.9% (inactive)
8,Cc1cc(C)c(NC(=S)N(CCN(C)C)Cc2cccs2)c(C)c1,-10.6% (inactive)
9,COc1cc(OC)c(C(=O)NCC(c2cccs2)N(C)C)cc1OC (centres undefined),-4.3% (inactive)
10,O=C(Nc1ccccc1C(F)(F)F)NC1CCCCC1,-2.8% (inactive)
11,CCCOC(=O)/C(=C\C=C\c1ccco1)NC(=O)c1ccccc1,-0.1% (inactive)
12,COC(=O)c1cc2n3ccccc3c(C)c(-c3ccccc3)c-2c1C(=O)OC,72.2% (active)
13,CCC/C=N/NC(=O)c1ccc(F)cc1,-5.5% (inactive)
14,CCOC(=O)N1CCN(c2cc(NCCO)c([N+](=O)[O-])c3nonc23)CC1,-2.9% (inactive)
15,CC(C)Cn1c2c(c(O)c(C(=O)Nc3ccc(F)cc3)c1=O)CCCC2,0.5% (inactive)
16,CN(C)S(=O)(=O)c1ccc(C(=O)Nc2ccnn2C2CCCCC2)cc1,-3.3% (inactive)
17,CCCc1cc(=O)[nH]c(SCC(=O)N(CC)C2CCS(=O)(=O)C2)n1 (centres undefined),-4.4% (inactive)
18,Cc1ccc(Cn2nnc3c(=O)[nH]c(C4CCN(S(=O)(=O)c5ccc(F)cc5)CC4)nc32)cc1,63.3% (active)
19,CCCCCC(=O)N1CCN(CCN=CC2=C(O)CC(c3ccc(OC)c(OC)c3)CC2=O)CC1 (centres undefined),-3.4% (inactive)
20,Cc1ccc(Cn2cccc2C2=NC(C)CO2)cc1 (centres undefined),-0.2% (inactive)

row,Compound,displacement
1,CCCCCCCCNC(=O)c1cnsn1,-0.1% (inactive)
2,COc1cccc(C(=O)COc2cccc(NC(=O)c3cccc([N+](=O)[O-])c3)c2)c1,-1.9% (inactive)
3,COc1cccc(-c2cc(C(=O)NCCCn3ccnc3)c3ccccc3n2)c1,-3% (inactive)
4,O=C(O)[C@H](Cc1ccccc1)N1Cc2ccccc2C1=O,2.3% (inactive)
5,N/C(=N\OC(=O)CCC1CCCC1)c1ccc([N+](=O)[O-])cc1,-1.2% (inactive)
6,CCCCOC(=O)Nc1ccc(OC)cc1S(=O)(=O)N1CCOCC1,58.7% (active)
7,COC(=O)c1cn(NC(=O)c2ccc3c(c2)OCO3)c(=O)c2ccccc12,-3.5% (inactive)
8,CC(/C=C1\SC(=S)N(NC(=O)c2ccccc2C)C1=O)=C\c1ccccc1,-1.8% (inactive)
9,CCOC(=O)C1(CC2CC2)CCN(S(=O)(=O)/C=C/c2ccccc2)CC1,-6.8% (inactive)
10,Cc1nc(NCc2ccc3c(c2)OCO3)c2nnn(Cc3ccccc3)c2n1,-8.1% (inactive)
11,COc1ccc(N(CC(O)CN2CCCCC2)S(=O)(=O)c2ccc(C)cc2)cc1 (centres undefined),-3.7% (inactive)
12,Cc1[nH]n(-c2ccc([N+](=O)[O-])cc2)c(=O)c1C=NCCN1CCN(C(=O)c2ccccc2)CC1,-2.6% (inactive)
13,Fc1cccc(Cn2cc(C(=S)N3CCOCC3)c3ccccc32)c1,-4.3% (inactive)
14,S=C(Nc1ccc(Cl)cc1)N1CCN(C2CCCCC2)CC1,-3.9% (inactive)
15,CSc1nnc(-c2cccs2)n1-c1ccccc1,0.8% (inactive)
16,Cc1cccc(-c2n[nH]c(=S)n2-c2ccccc2)c1[N+](=O)[O-],-3.7% (inactive)
17,O=[N+]([O-])c1ccccc1OCCCN1CCOCC1,-4.4% (inactive)
18,O=C(O)CCc1nc(-c2ccc(Cl)cc2)no1,-3.7% (inactive)
19,CCC(C)(C(=O)NC1CCCC1)N(Cc1cccs1)C(=O)c1ccc2c(c1)OCO2 (centres undefined),-5.3% (inactive)
20,C[N+]1(CC(=O)OCCCc2ccccc2)CCCC1,-9.6% (inactive)

row,Compound,displacement
1,Fc1cccc(CSc2nc3ccncc3[nH]2)c1,-5.3% (inactive)
2,CCOC(=O)c1c(C(=O)OCC)c(C)n(N2C(=O)CSC2=S)c1C,-39.5% (inactive)
3,Cc1ccc(CNC(=O)Cn2cc(C(F)(F)F)ccc2=O)cc1,-2.9% (inactive)
4,CCN(c1ccccc1)S(=O)(=O)c1cc(C(=O)Nc2ccccc2Cl)ccc1F,-5.8% (inactive)
5,CCOC(=O)c1c(-c2ccccc2)oc2ccc(O)c(CN3CCN(C)CC3)c12,-5.2% (inactive)
6,COc1ccc(NC(=O)CSc2nnc(NC(=O)c3ccccc3C(=O)O)s2)cc1,-4.3% (inactive)
7,Cc1ccc(Cn2nnc3c(=O)[nH]c(C4CCN(S(=O)(=O)c5ccccc5)CC4)nc32)cc1,-5.4% (inactive)
8,O=C(CN1CCOCC1)N1CCN(S(=O)(=O)c2ccccc2)C1c1ccccc1 (centres undefined),-3.4% (inactive)
9,O=C(NCCCO)c1ccc(CSc2nc3ccccc3[nH]2)cc1,-4% (inactive)
10,COCCN1CCN(c2c3c(nc4cc(-c5cccc(F)c5)nn24)CCC3)CC1,-10.3% (inactive)
11,CCNc1ccc2noc3c2c1C(=O)c1ccccc1-3,-8.9% (inactive)
12,CCOC(=O)c1c(C)[nH]c(C)c1C(=O)CSc1nnc(-c2ccncc2)n1C,-0.3% (inactive)
13,Cc1ccccc1N(CC(=O)O)S(C)(=O)=O,-4.6% (inactive)
14,CC(=O)Nc1cc(C)c(S(C)(=O)=O)c(C)c1,-8.9% (inactive)
15,Cc1cccc(OCC(=O)NNC(=O)c2cccs2)c1,-3.8% (inactive)
16,Cc1ccc(S(=O)(=O)N2CCOCC2)cc1NC(=O)COC(=O)c1ccccc1OCc1c(C)noc1C,0.2% (inactive)
17,CCOc1ccccc1NC(=O)c1nc[nH]c1C(=O)Nc1ccccc1OCC,-4.1% (inactive)
18,CCCc1nc(NCc2ccc3c(c2)OCO3)c2nnn(Cc3ccccc3Cl)c2n1,51.1% (active)
19,CCOC(=O)N1CCN(c2cc(NCCC(=O)O)c3c4c(onc24)-c2ccccc2C3=O)CC1,67.3% (active)
